According to ChEMBL document CHEMBL3988442, “University of Dundee, Small-Polar-MMV Screening Library” (2021):
The whole screen tested about 53,000 compounds, of which about 900 (1.7%) showed an effect of 50% or more. Shown is part of a subset that was picked to be rich in strong results.

System: Mycobacterium tuberculosis
Test: Cornell - Phenotypic assay to identify agents that inhibit growth of Mycobacterium tuberculosis
Type: functional
Set-up: scale not given: direction of the effect not stated beside the values
Conditions: 10 mM as filed; unlikely as a test dose

Going from `Cc1nc(C2CCCN(C(=O)c3cc(Cl)c4c(c3)OCO4)C2)no1` (stereo unspecified) to `COCc1nc(C(=O)N2CCCC2c2noc(C)n2)cs1` (stereo unspecified), the “Percent Effect” value falls from 12.39% to -28.82%.

Compared with `O=C(C1CCCO1)N1C[C@@H]2CCN(c3cnccn3)C[C@@H]2C1.O=C(O)C(F)(F)F` (stereo partly specified), `CC(=O)N1CCN(c2cnccn2)CC(CO)C1` (stereo unspecified) is lower in “Percent Effect” value: 30.53% for the first, 10.91% for the second.

First: c1ccc(C2CCCN(c3cncc(-n4cccn4)n3)CC2)cc1 (stereo unspecified)
Second: c1ccc(C2CCN(c3cncc(-n4cccn4)n3)CC2)cc1
The “Percent Effect” value of the first is higher: 42.47% for the first, 25.96% for the second.

First: c1ccc(COC2CCN(c3cncc(-n4cccn4)n3)CC2)cc1
Second: O=C1NC2(CCN(CCc3ccccc3)CC2)CC1c1ccccc1 (stereo unspecified)
The “Percent Effect” value of the first is higher: 60.34% for the first, 19.15% for the second.

Going from `O=C(Nc1ccnc2ccnn12)c1ccc(NC2CC2)nc1` to `O=C(Nc1ccnc2ccnn12)c1ccc(N2CCC(O)CC2)cc1`, the “Percent Effect” value rises from -11.01% to 85.62%.

First: Cc1cc(NC(=O)c2ccc(N3CCOCC3)cc2)[nH]n1
Second: Cc1nn(C)c(N(C)C)c1CNCc1ccnc(N2CCOCC2)c1
The “Percent Effect” value of the first is lower: 29.03% for the first, 31.35% for the second.

Compared with `CS(=O)(=O)N1CCO[C@@H]2CN(C(=O)C3CC(F)(F)C3)C[C@@H]2C1`, `CCS(=O)(=O)N1C[C@H]2CN(CC3CC3)C(=O)[C@H]2C1` is lower in “Percent Effect” value: -22.45% for the first, -29.96% for the second.

First: Cn1c(NCc2ccc(C(N)=O)cc2)nc2cc(Cl)ccc21
Second: Cn1cc(CNc2nc3cc(Cl)ccc3n2C)cn1
The “Percent Effect” value of the first is higher: 60.39% for the first, 16.71% for the second.

Going from `Cn1c(NC(=O)CNC(=O)C2CC2)nc2cc(Cl)ccc21` to `CCCNC(=O)NC(=O)CNc1c(F)cccc1N1CCCC1`, the “Percent Effect” value rises from -3.36% to -0.2754%.

Going from `COc1cccc(CN2CCCCCC2c2cccc(F)c2)c1O` (stereo unspecified) to `COc1cccc(CN2CCCCCC2c2cccc(C)c2)c1O` (stereo unspecified), the “Percent Effect” value rises from 45.8% to 84.28%.

Compared with `COc1cccc(CN2CCCCCC2c2cccs2)c1O` (stereo unspecified), `COc1cccc(CN2CCCCCC2c2cccs2)c1OC` (stereo unspecified) is lower in “Percent Effect” value: 38.44% for the first, 35.04% for the second.

Compared with `Cc1cccc(C2CCCCCN2Cc2cn(C)nc2C)c1` (stereo unspecified), `COc1cccc(CN2CCCCCC2c2sccc2C)c1O` (stereo unspecified) is higher in “Percent Effect” value: 15.03% for the first, 53.6% for the second.

Going from `COc1cc(-c2cc(N)ncn2)cc(OC)c1OC` to `COc1cccc(CN(C)Cc2c(C)noc2C)c1OC`, the “Percent Effect” value falls from 14.69% to -9.272%.

Going from `O=C(NCCNc1ncccn1)C1CCN(C(=O)NC2CC2)CC1` to `O=C(NCc1ccco1)[C@@H]1CCO[C@@H]2CCN(c3ncccn3)C[C@@H]21.O=C(O)C(F)(F)F`, the “Percent Effect” value falls from -5.946% to -22.51%.

Going from `Cc1nc(N(C)C)nc(C)c1NS(=O)(=O)c1ccc(OC(F)(F)F)cc1` to `COCc1nc2cc(NCc3sc(C)nc3C)ccc2o1`, the “Percent Effect” value rises from 21.9% to 97.37%.

First: Cc1ccc(CN2CCCC2(C(N)=O)c2cnccn2)c(C)c1 (stereo unspecified)
Second: Cc1ccnc(C2CCN(C(=O)c3cnn(C)c3)CC2)n1
The “Percent Effect” value of the first is lower: -1.756% for the first, 19.18% for the second.

First: CSc1[nH]c(=O)c(C(=O)N2CCCC2C2CCCC2)cc1C#N (stereo unspecified)
Second: CCC1CCCCCN1C(=O)c1cc(C#N)c(SC)[nH]c1=O (stereo unspecified)
The “Percent Effect” value of the first is higher: 65.7% for the first, -5.356% for the second.

Compared with `CSc1[nH]c(=O)c(C(=O)N2CCCC2c2cccs2)cc1C#N` (stereo unspecified), `CC(C(N)=O)n1nc(-c2cccs2)cc(N)c1=O` (stereo unspecified) is lower in “Percent Effect” value: 17.36% for the first, -30.4% for the second.

First: CC(=O)c1ccc(C(=O)NCc2cccnc2N2CCCC(O)C2)s1 (stereo unspecified)
Second: CN(CC(=O)NCc1ccccn1)C1CCCN(c2cccnn2)C1 (stereo unspecified)
The “Percent Effect” value of the first is higher: 26.17% for the first, -22.52% for the second.

Going from `Cc1nc(-n2nc(-c3cccs3)cc2N)[nH]c(=O)c1C` to `CCc1c(C)nc(-n2nc(-c3cccs3)cc2N)[nH]c1=O`, the “Percent Effect” value rises from 75.1% to 106.9%.

Going from `CN1CCN(Cn2nc(-c3cccs3)ccc2=O)CC1` to `Cc1nn(C)c(C)c1S(=O)(=O)NCCn1ccc(-c2cccs2)n1`, the “Percent Effect” value falls from 17.93% to -2.587%.

First: CCc1c(C)nc(SCc2ccccn2)[nH]c1=O
Second: CCOc1ccccc1CCC(=O)Nc1c(C)nn(C)c1C
The “Percent Effect” value of the first is higher: 11.8% for the first, -20.08% for the second.

First: CN1C(=O)C2(CC(=O)Nc3c2cnn3C(C)(C)C)c2ccccc21 (stereo unspecified)
Second: Br.Cc1ccccc1OC1CCN(CC(=O)Nc2cnn(C)c2C)CC1
The “Percent Effect” value of the first is higher: 16.17% for the first, 6.171% for the second.

First: Cc1ccc(CC2CCCN2CC(=O)NCc2cccnc2)cc1 (stereo unspecified)
Second: Cc1nn(C)cc1NC(=O)CC1CCN(CCc2ccccc2)CC1
The “Percent Effect” value of the first is higher: 13.39% for the first, 6.464% for the second.

First: CN1CC2(CCCN(Cc3cccc(CCN)c3)C2)OC1=O (stereo unspecified)
Second: CCn1cc(CN2CCCN(C(=O)CCc3ccccc3)CC2)cn1
The “Percent Effect” value of the first is higher: 4.729% for the first, -0.8409% for the second.

Compared with `COC(=O)c1ccccc1S(=O)(=O)NC(=O)c1cccc2c1OCCO2`, `O=C(OCc1ccccc1)c1cccc(NC(=O)C2COCCO2)c1` (stereo unspecified) is higher in “Percent Effect” value: -3.436% for the first, -2.465% for the second.

First: Cl.Cl.O=C1NC2(CCNCC2)CC1c1ccncc1 (stereo unspecified)
Second: Cl.O=C1NC2(CCNCC2)CC1c1ccccc1 (stereo unspecified)
The “Percent Effect” value of the first is lower: -12.16% for the first, 100.2% for the second.

First: COc1ccccc1CCNS(=O)(=O)N1CCOCC1
Second: Cc1ccccc1OC1CCN(CC(=O)Nc2c(C)nn(C)c2C)CC1
The “Percent Effect” value of the first is lower: -2.569% for the first, 59.98% for the second.

First: COCC(=O)NCCc1nc2cc(-c3ccc(OC)cc3)ncn2n1
Second: COc1ccc(C(=O)NCCC(N)=O)c(I)c1
The “Percent Effect” value of the first is higher: 48.11% for the first, -0.6619% for the second.

First: Cc1cc(NCCS(C)(=O)=O)nc2cc3c(cc12)CCC3
Second: Cc1cc(CNc2ccc3nc(C)sc3c2)no1
The “Percent Effect” value of the first is lower: 21.34% for the first, 23.73% for the second.

Going from `CN(C)CCn1c(=O)oc2ccc(NC(=O)CSc3ccccc3)cc21` to `CN(C)CCn1c(=O)oc2ccc(NC(=O)CC(C)(C)C)cc21`, the “Percent Effect” value falls from 68.34% to 16.94%.

Compared with `CC(C)CCC(=O)Nc1ccc2oc(=O)n(CCN(C)C)c2c1`, `CCN(Cc1ccc(C(C)C)cc1)C(=O)c1csc(CN(C)C)n1` is higher in “Percent Effect” value: -39.6% for the first, -18.18% for the second.

Going from `CCCn1cc(-c2cc(-c3c[nH]cn3)c(C#N)c(N)n2)c(C)n1` to `CCCn1cc(-c2cc(-c3ccoc3)c(C#N)c(N)n2)c(C)n1`, the “Percent Effect” value rises from 4.241% to 46%.

Compared with `CCCn1cc(-c2cc(-c3cnc(OC)nc3)c(C#N)c(N)n2)c(C)n1`, `Cc1ncc(CN2CCC(c3nc(O)cc(-c4ccsc4)n3)CC2)cn1` is lower in “Percent Effect” value: 56.67% for the first, 21.36% for the second.

Compared with `CCc1noc(CN(CCC2CCCCC2)CC(N)=O)n1`, `CC1CCCCN1C(=O)COc1nc(Cc2ccc(F)cc2)no1` (stereo unspecified) is lower in “Percent Effect” value: 4.193% for the first, -36.23% for the second.

Compared with `CCOCc1cccc(NC(=O)C2COCCO2)c1` (stereo unspecified), `CCOC(=O)COc1cccc(NC(=O)C2COCCO2)c1` (stereo unspecified) is higher in “Percent Effect” value: -0.8336% for the first, 12.18% for the second.

Compared with `O=C(Nc1ccc(OCc2cccc(F)c2)c(F)c1)C1COCCO1` (stereo unspecified), `O=C(Nc1cccc(OCc2cccc(F)c2)c1)C1COCCO1` (stereo unspecified) is higher in “Percent Effect” value: 18.87% for the first, 108% for the second.

Compared with `O=C(Nc1cccc(OCc2ccc(F)cc2)c1)C1COCCO1` (stereo unspecified), `CCn1cc(NC(=O)CN2CCC(Oc3ccc(F)cc3)CC2)c(C)n1.Cl` is lower in “Percent Effect” value: 107.1% for the first, 59.25% for the second.

First: CN(C)c1cc2c(nn1)CCN(C(=O)C1Cc3ccccc3S1)C2 (stereo unspecified)
Second: CCNc1cc2c(nn1)CCN(C(=O)C1Cc3ccccc3S1)C2 (stereo unspecified)
The “Percent Effect” value of the first is higher: 54.31% for the first, 12.56% for the second.

Compared with `CN(C)c1cc2c(nn1)CCN(C(=O)C1CCc3ccccc31)C2` (stereo unspecified), `Cc1ccccc1OC1CCN(CC(=O)Nc2cn(C)nc2C)CC1` is higher in “Percent Effect” value: -36.17% for the first, 69.1% for the second.

Going from `CN1CCOC(CNC(=O)C2(c3cccc(C(F)(F)F)c3)CCCC2)C1` (stereo unspecified) to `Cc1cc(CN2CCN(CC3CC3)[C@@H]3CS(=O)(=O)C[C@@H]32)ccc1F`, the “Percent Effect” value falls from 17.35% to -1.418%.

First: Cn1ccc(NC(=O)CN2CCC(Oc3cnccn3)CC2)n1
Second: Cc1nn(C)cc1NC(=O)CN1CCC(Oc2cnccn2)CC1
The “Percent Effect” value of the first is lower: -4.083% for the first, 11.01% for the second.

Compared with `Br.Cc1ccccc1OC1CCN(CC(=O)Nc2ccn(C)n2)CC1`, `CCn1cc(NC(=O)CN2CCC(Oc3ccccc3C)CC2)c(C)n1` is lower in “Percent Effect” value: 51.43% for the first, 45.29% for the second.

Going from `Cn1ccc(NC(=O)CN2CCN(C3CCCC3)C(=O)C2)n1` to `Cc1cc(C2CCCCN2C(=O)c2cccn2C)nc2nccn12` (stereo unspecified), the “Percent Effect” value falls from 47.35% to 14.54%.

First: Fc1ccc(OC2CCN(CCn3cncn3)CC2)cc1
Second: Cc1ncsc1CNc1cccc(OCCN2CCCC2)c1
The “Percent Effect” value of the first is higher: 21.61% for the first, 16.77% for the second.

Going from `COc1ccc(Cl)cc1C(=O)N1C[C@@H](NC(=O)N(C)C)[C@H](C(C)C)C1` to `COC(=O)c1ccoc1CN(C)CC(=O)NC1CC1`, the “Percent Effect” value rises from -26.21% to 9.025%.

Compared with `CCOCCC1(CNC(=O)c2ccsc2)CCC1`, `COCCCSc1ccc(NCc2scnc2C)cc1` is lower in “Percent Effect” value: 23.41% for the first, 22.43% for the second.

First: Cc1cc(C(=O)N2CC[C@@H]3CN(C)S(=O)(=O)[C@@H]3CC2)no1
Second: Cc1cc(CN2CCN(CC3CC3)[C@@H]3CS(=O)(=O)C[C@@H]32)cc(C)c1O
The “Percent Effect” value of the first is lower: 25.4% for the first, 106.4% for the second.

Going from `O=C(O)c1ccnc2c(Br)cccc12` to `COc1ccc(CNC(=O)NC(C)(C(=O)O)c2ccco2)cc1F` (stereo unspecified), the “Percent Effect” value falls from 13.48% to -25.47%.

First: O=C1COC2(CCN(Cc3ccco3)CC2)CN1Cc1cccnc1
Second: Cc1ccc(CN2CCN(CC3CC3)[C@@H]3CS(=O)(=O)C[C@@H]32)cc1C
The “Percent Effect” value of the first is higher: 24.6% for the first, 21.5% for the second.

First: CCCN1CCN(Cc2cc(Cl)cc(Cl)c2)[C@H]2CS(=O)(=O)C[C@H]21
Second: O=S1(=O)C[C@@H]2[C@H](C1)N(Cc1cc(Cl)cc(Cl)c1)CCN2CCO
The “Percent Effect” value of the first is lower: -17.23% for the first, -11.47% for the second.

Going from `O=S1(=O)C[C@@H]2[C@H](C1)N(Cc1cc(Cl)cc(Cl)c1)CCN2CC1CC1` to `Cc1nc(NC2CCCCC2)cc(C2CCCNC2)n1.Cl` (stereo unspecified), the “Percent Effect” value falls from 85.08% to -33.64%.

Compared with `COCc1nc(CNc2cccc(-c3nc(C)c(C)o3)c2)cs1`, `COCc1nc2cc(NCc3scnc3C)ccc2o1` is higher in “Percent Effect” value: 46.4% for the first, 107% for the second.
